In ChEMBL document CHEMBL4513216, “Probing the Open Global Health Chemical Diversity Library for Multistage-Active Starting Points for Next-Generation Antimalarials” (ACS Infect Dis, 2020) one finds INHIBITION data, which are given here for 67 molecules.

In all, about 68,000 compounds went through this assay and about 2,700 (4%) showed an effect of 50% or more. Many of the other results were omitted from the sample, so strong results are more common in it than they were.

This experiment deals with Plasmodium berghei. In words: Screen against P. berghei liver stage (PbLuc), transformed with Luciferase, at 2uM. The settings on record: tested at 2 uM. It is filed as functional, HepG2.
As for `CCn1nc(C)cc1C(=O)N1C[C@@H]2C[C@@H](c3nnc(C)[nH]3)O[C@@H]2C1`, the INHIBITION came out at 24.23%.
As to `COc1ccc(-c2nnc(SC(C)C(N)=O)[nH]2)c(OC)c1` (configuration not stated), the INHIBITION turned out to be -61.3%.
In the case of `Cn1cc(C2COC3(CCN(C(=O)c4ccsc4)CC3)C2)cn1` (configuration not stated), the INHIBITION is listed as -0.38%.
The figure for `COc1nccc(N2CC[C@H](N3CCOCC3)[C@H](CCCO)C2)c1C#N` is -47.16%; for `CCCc1nnc(N2CCN(c3ccccc3OCC)CC2)o1` it is -11.34%.
In the case of `O=C(CCCOCc1ccccc1)N1CCCC1c1ccccn1` (configuration not stated), the INHIBITION was 28.51%.
As for `Nc1nc(C2CCN(C(=O)c3cncs3)CC2)cs1`, the figure is 0.14%; as for `Cc1ccsc1CN(C)C(=O)Cn1nc(-c2ccc(F)cc2)oc1=O`, 51.99%; as for `CCOc1ccccc1OC1CCN(C(=O)c2cnns2)CC1`, 73.34%.
The figure for `Cc1cc(CN2CCC(CNC(=O)c3ccc(C#N)cc3)C2)[nH]n1` (configuration not stated) is 39.57%; for `CN(C)C(=O)CN1C[C@H]2CC[C@@H](C1)N(Cc1c(F)cccc1Cl)C2` it is 41.05%.
The figure for `O=C(CCn1cccn1)NS(=O)(=O)N1CCCc2ccccc21` is -1.45%; for `CC(NCc1ccc(-c2ccc(F)cc2)o1)c1nnc2n1CCC2` (configuration not stated) it is -40.26%; for `CC(C)(CN1CCOCC1)CN1CCC(Cc2cccc(CO)c2)C1` (configuration not stated) it is -7.7%.
`Cc1nn2c(nc1=O)-c1ccccc1NC2C(=O)O` (configuration not stated): the INHIBITION was found to be 24.05%.
The figure for `O=C(c1cccnc1N1CCCCC1)N1CCCC(n2ccnc2)C1` (configuration not stated) is 3.33%; for `Clc1cccc(C(CNCc2ccccn2)N2CCOCC2)c1` (configuration not stated) it is 20.8%; for `COc1ccc(CNC[C@H]2COCc3nc4cccnc4n32)cn1` it is -8.63%.
The figure for `Cc1ccccc1CN1CCC(CNc2ncnc3c2CCNCC3)C1` (configuration not stated) is 32.26%.
The figure for `O=C(NC1CC1)C1CN(Cc2ccc3c(c2)OCCO3)CCN1` (configuration not stated) is 54.73%.
For `O=C(NCc1ccccc1)N1CCC2(CC(=O)N(c3ccsc3)C2)C1` (configuration not stated), the INHIBITION was 18.86%.
In the case of `Cc1ccc(CC(=O)N2CC[C@@H]3CN(CCN(C)C)CCO[C@@H]3C2)cc1`, the INHIBITION is 50.96%.
The figure for `CCn1c(C)nnc1CN(C)C1CCN(Cc2nnc(C3CC3)o2)C1` (configuration not stated) is 12.75%; for `COC(=O)C1CCN(C(=O)Cn2nc(C)nc2-c2ccccc2)CC1` it is 50.32%.
As for `Cc1cccc(CN2CCc3cc(C(=O)O)c(N(C)C)nc3CC2)n1`, the figure is 30.19%; as for `Cc1c(C2=NS(=O)(=O)N(C)C(C(=O)Nc3ccc(Br)cc3)=C2)cnn1C`, 22.84%.
Take `c1cc(CN2C[C@@H]3OCCN(CCN4CCCC4)[C@@H]3C2)co1`: the INHIBITION is given as 2.87%.
Turning to `CCN(Cc1ccoc1)C(=O)C1CN(C(=O)OC(C)(C)C)C1`, the INHIBITION amounted to 52.03%.
Take `O=C(Cc1cccs1)NCC1(O)CCSC1` (configuration not stated): the INHIBITION came to -2.22%.
The figure for `Cc1ncsc1CNC(=O)N1CCN(Cc2ccccc2)CC1C` (configuration not stated) is 51.4%; for `CC1CCN(CCCNC(=O)NC(C)c2nncn2C)CC1` (configuration not stated) it is 6.3%; for `COC(=O)NCC(=O)N1CCC(Oc2cccc(C)c2)CC1` it is -31.79%.
The figure for `Cn1ccc(C(=O)NCc2ccc(N3CCOCC3)nc2)cc1=O` is 52.17%; for `O=C(CCc1ccc(C(F)(F)F)cc1)N1CCCS1(=O)=O` it is -24.72%.
As for `CC(C)(C)C(=O)N1C[C@H](c2ccsc2)[C@H]2CN(C3CCCCC3)CC[C@H]21`, the figure is 25.41%.
Regarding `Cc1c(Cl)cc(C(=O)N(CCO)Cc2nccn2C)cc1Cl`, the INHIBITION is on record as 55.84%.
With `O=C(C1CCOCC1)N1CCOC(CC2CCCCC2)C1` (configuration not stated), the INHIBITION turned out to be 28.91%.
The figure for `O=C(c1ccccn1)N1Cc2nccn2CC(COc2cccnc2)C1` (configuration not stated) is -28.34%; for `CC(C)NC(=O)[C@@H]1C[C@@H](N)CN1C(=O)c1cc2c([nH]c1=O)CCCC2` it is 31.65%.
The figure for `O=C1CC(c2ccccc2)c2c(n3ccsc3nc2=O)N1` (configuration not stated) is 73.66%; for `CCOc1ncccc1CNS(=O)(=O)c1ccc2c(c1)CCCC(=O)N2` it is 20.35%.
As for `Cc1ccccc1CCCN1CCS(=O)(=O)CC1C` (configuration not stated), the figure is -31.95%; as for `O=C(CCc1ccccc1)NCC1CCN(Cc2ccsc2)CC1`, 13.22%; as for `CCn1nc(C)cc1C(=O)N1CCC(Nc2ccc(C)nn2)CC1`, -7.05%.
As for `Cc1nn(C)c(C)c1C1CCCN1Cc1cccc(OCC(N)=O)c1` (configuration not stated), the INHIBITION is 35.94%.
The figure for `CCc1ncc(CN2CCN(c3cc(NC4CC4)nc(N)n3)CC2)cn1` is -18.65%; for `O=C(c1cnc(-c2cccs2)s1)N1CCCC(n2cccn2)C1` (configuration not stated) it is 42.18%; for `CN(Cc1ncnn1C)C(=O)CCCn1ccc2cc(Cl)ccc21` it is 57.23%.
Turning to `CN1CC2(CCN(CC3CC3)CC2)COc2ccccc2S1(=O)=O`, the INHIBITION is -22.64%.
As for `CN(C)C(=O)CO[C@@H]1CN(Cc2ccccc2)[C@@H]2CCCO[C@@H]21`, the figure is 52.66%.
As for `O=C(CCN1CCc2ccccc21)N1C[C@@H](O)[C@H](N2CCCC2)C1`, the figure is 15.72%; as for `CN1CC(C(=O)NCc2cccnc2OCC(F)(F)F)CC1=O` (configuration not stated), 9.21%.
The figure for `O=C(c1cc(=O)c(OCc2ccccc2F)co1)N1CCSCC1` is 36.6%; for `CN1CC[C@H]2OCC[C@@]2(C(=O)NCCc2ccccn2)C1` it is 23.81%.
As for `O=C(NCCCOCC1CCCO1)c1cccnc1N1CCOCC1` (configuration not stated), the INHIBITION is listed as 10.49%.
The figure for `Cc1c(-c2nc(-c3cccc(CN4CCOCC4)c3)no2)cnn1C` is 35.56%.
As for `CC(C)CNC(=O)c1ccc2c(=O)n(-c3ccccc3)cnc2c1`, the figure is 43.75%.
As for `O=C(c1ccoc1)N1CCO[C@]2(CCC[C@H]2COCc2cccnc2)C1`, the figure is 5.85%.
In the case of `CCC1CN(CC(=O)N2CCC2)CCN1CCOC` (configuration not stated), the INHIBITION is 24.15%.
As for `Nc1nccnc1C1CN(C(=O)c2ccnnc2)CCO1` (configuration not stated), the figure is 27.39%.
The figure for `Nc1cc2c(nn1)CCN(C(=O)c1csc(-c3cccs3)n1)C2` is 38.67%; for `CCN(CC)C(=O)[C@@H]1C[C@@H](n2cc(-c3ccccn3)nn2)CN1` it is 38.67%.
The figure for `O=C(CN1CCC(C(=O)c2cc(F)ccc2F)CC1)NC1CCCC1` is -21.84%; for `CCOCC(O)CN1CCN(C(=O)c2cc(Cl)ccc2F)CC1` (configuration not stated) it is 15.08%.
Turning to `CCCS(=O)(=O)N1CCC2(CCC(=O)N(CCc3cccnc3)C2)CC1`, the INHIBITION was 31.96%.
In the case of `Cc1ccc(C(=O)O)cc1S(=O)(=O)N(CC(C)O)c1ccccc1` (configuration not stated), the INHIBITION is 11.33%.
On to `Cc1ccc(C(=O)N2CCC3(CC2)CN(CCN(C)C)C(=O)O3)c(F)c1`, for which the INHIBITION was found to be 57.34%.
